Sampled rows, rich in hits. Any-hit rate of the full collection: about 8.9%.
MCF10A rereplic – inducers of DNA re-replication in MCF 10A breast cells; MCF 10A DNA re-replication, Hoechst nuclear intensity, 48 h; Potency, µM (highest dose often 46.1 µM), inactives show at the highest dose activity, positive = re-replication, most hits filed as activators; actives 2.9% (n = 350,000); AID 624296; also: potency is read from the fitted curve at half-maximal effect; % of control where 0% means no effect; nearly all actives have a fitted effect of over 50% in size
KB-V1 cytotox – KB-V1 MDR subline cytotoxicity; actives 3.4% (n = 400,000); KB-V1 MDR cells viability, CellTiter-Glo, 72 h; Potency, µM (doses to about 46.1 µM), actives largely listed as cytotoxic; also: potency is read from the fitted curve at half-maximal effect; % is scaled to controls: 0 for no effect and ±100 for the full control effect; nearly all actives have a fitted effect of over 60% in size
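Potencies derive from concentration-effect curves fitted to normalized luminescence (CellTiter-Glo) of KB-V1 cells treated for 72 h at 37 degrees C in phenol-red-free DMEM containing 10% FBS.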
KB-3-1 cytotox – kills parental KB-3-1 adenocarcinoma cells; Potency, µM (highest dose often 46.1 µM), most hits filed as cytotoxic; actives 1.4% (n = 400,000); KB-3-1 viability, CellTiter-Glo ATP luminescence, 72 h; AID 1347075; also: potency is read from the fitted curve at half-maximal effect; % is scaled to controls: 0 for no effect and ±100 for the full control effect; nearly all actives have a fitted effect of over 60% in size
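Cells are dispensed, compounds pinned in, plates held at 37 °C for 72 h, then CellTiter-Glo is added and luminescence read after 10 minutes. Cell line: parental KB-3-1 in phenol-red-free DMEM, 10% FBS.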
D3 ag – activates the human D3 dopamine receptor; actives 0.58% (n = 410,000); P35462; D3R DiscoveRx beta-arrestin cells, luminescence, 90 min; AID 652048; max activation, %; in the data active = max activation above about 30%; also: 0% is about no effect
Target sequence (P35462 whole entry, looked up): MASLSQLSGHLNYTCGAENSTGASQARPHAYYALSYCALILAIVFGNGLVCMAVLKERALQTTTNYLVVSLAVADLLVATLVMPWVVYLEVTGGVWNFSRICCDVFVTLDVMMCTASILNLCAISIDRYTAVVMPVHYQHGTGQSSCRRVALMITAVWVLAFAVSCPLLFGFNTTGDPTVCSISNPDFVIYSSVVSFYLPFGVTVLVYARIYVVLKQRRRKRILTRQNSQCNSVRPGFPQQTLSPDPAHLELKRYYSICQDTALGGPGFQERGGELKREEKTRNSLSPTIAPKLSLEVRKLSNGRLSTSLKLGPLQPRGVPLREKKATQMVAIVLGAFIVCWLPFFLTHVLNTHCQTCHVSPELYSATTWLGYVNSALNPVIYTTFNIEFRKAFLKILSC
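Agonist mode: compounds and dopamine controls were applied to plated cells for 90 min at 37 degrees C after an overnight attachment at 1500 cells/well. Luminescent read-out followed 30 - 60 minutes at room temperature with DiscoveRx detection reagent.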
DRD3 antagonist – blocks the human D3 dopamine receptor; D3R cells, DiscoveRx beta-arrestin luminescence, antagonist mode; hits give low values; max response, negative = inhibition, %; actives 2.5% (n = 360,000); in the data active = max response below about -50%; inconclusive = no clear call, values can overlap the other calls; also: % is scaled to controls: 0 for no effect and ±100 for the full control effect
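Cells plated overnight at 1500 cells/well, then exposed to library compounds with dopamine controls for 90 minutes at 37 degrees C. DiscoveRx reagent added for 30–60 minutes at room temperature; luminescence read, quantitative HTS format.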
SW480 rereplic – inducers of DNA re-replication in SW480 colon cancer cells. Potency, µM (series often up to 46.1 µM), without a hit: at the top dose re-replication activation, hits mostly activators. actives 1.8% (n = 340,000). AID 624297. SW480 DNA re-replication, Hoechst DNA content imaging, 48 h; also: potency is read from the fitted curve at half-maximal effect; % of control where 0% means no effect; nearly all actives have a fitted effect of over 55% in size
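Per well, 250 cells were exposed to pinned compound for 48 hr. Nuclear DNA was visualised with Hoechst (40 min, 37 C) and total object intensity recorded by fluorescence scanning.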
* hit, by the source's call; i = inactive; u = inconclusive; x = not tested or not shown. Unless noted, calls follow the shape of the dose curve; as a rule, active = well fitted curve in the direction sought with a large enough effect; inconclusive = small, poorly fitted or top-dose-only effect, or another doubt; inactive = no such curve, though single readings can be large; an effect the other way counts as inactive or inconclusive.

SMILES	MCF10A rereplic	KB-V1 cytotox	KB-3-1 cytotox	D3 ag	DRD3 antagonist	SW480 rereplic
CCc1cn(C2CC(O)C(CO)O2)c(=O)[nH]c1=O (configuration not stated)	24.8%	i	4.61µM*	-2.0	7.8	-7.7%
CCC(C(=O)NCc1ccccc1)n1nc(C)c2sc3ccccc3c2c1=O (configuration not stated)	x	i	i	-10.6	x	x
COc1cc(NC(=O)c2ccc(F)cc2)ccc1NC(=O)c1cc2ccccc2o1	u	i	i	-4.9	9.2	u
Nc1nonc1-n1nnc(C(=O)N/N=C/c2ccccc2Cl)c1CSc1ccccc1	16.4%	i	i	3.4	-15.4	-121.2%
CC(=O)c1cccc(NC(=O)CSCc2ccccc2)c1	5.8%	u	i	-8.4	-78.7*	-10.8%
COc1ccc2c(C)c(CCC(=O)NCc3ccccc3OC)c(=O)oc2c1	x	i	i	-4.6	x	x
Nc1ncc(-c2ccccc2)c(-c2ccc(OCc3ccccc3)cc2O)n1	20.6µM*	i	u	12.5	13.6	u
CC1(Oc2ccc(-n3ccnc3)cc2)CCN(Cc2cccn2-c2nccs2)C1 (configuration not stated)	x	i	i	56.1*	0.0	x
Cc1c(Cc2ccccc2)sc(NC(=O)c2ccco2)c1C(N)=O	14.6µM*	u	i	3.7	7.1	1.1%
COc1cc2c(cc1OC)C(c1cc3cc(C)ccc3[nH]c1=O)N(C(=O)c1ccco1)CC2 (configuration not stated)	1.5%	i	i	37.3*	9.9	-0.1%
O=C(Nc1ccc(Br)cn1)c1ccc(Br)s1	18.4µM*	23.1µM*	u	-14.5	-22.7	8.2µM*
Cc1ccc(NC(=O)/C=C\C(=O)N(c2ccc(C(C)C)cc2)C(C(=O)NCc2ccco2)c2ccc(F)cc2)cc1 (configuration not stated)	x	x	x	4.3	x	x
CCOC(=O)c1c(C)nc2sc(C(=O)Nc3ccc(C(C)=O)cc3)c(N)c2c1-c1ccc(OC)cc1	26.0%	u	u	3.3	34.5	2.31µM*
CC(Sc1c[nH]c2ccccc12)C(=O)O (configuration not stated)	8.2µM*	i	i	15.6	5.8	u
COc1ccccc1CNC(=O)Cn1c(=O)ccc2cc(S(=O)(=O)N3CCC(C)CC3)ccc21	x	i	i	-4.4	x	x
CCCCN(CCCC)S(=O)(=O)c1ccc(NC(=O)Cc2cccs2)cc1	23.9%	5.17µM*	i	6.8	-10.9	-2.2%
Cc1ccccc1Nc1nc(Nc2ccccc2C)nc(SC2=NCCS2)n1	-3.4%	16.4µM*	i	-12.5	-14.2	-3.3%
COc1ccc(N2CCN(C(=O)CN(CCc3ccccc3)S(C)(=O)=O)CC2)cc1	13.5%	u	i	16.8	18.7	10.5%
COc1cc(/C=N/Nc2ccc(F)cc2F)cc(OC)c1O	16.4µM*	i	i	-1.7	-4.8	-0.2%
CCOc1ccc(N(C)C(=O)c2oc(=O)c3ccccc3c2-c2ccccc2)cc1	x	x	x	-19.6	x	x
COc1ccccc1-c1cc(C(=O)N/N=C/c2sccc2C)c2ccccc2n1	u	i	u	-22.5	-14.8	2.9%
C[C@H](CO)N1C[C@H](C)[C@@H](CN(C)C(=O)NC2CCCCC2)Oc2ccc(NC(=O)Nc3ccc(C(F)(F)F)cc3)cc2C1=O	10.7%	i	i	53.6*	29.0	4.7%
Cc1cccc(NC(=O)CN(CC2CCCO2)C(=O)c2oc3ccc(F)cc3c2C)c1C (configuration not stated)	15.5%	5.17µM*	i	2.4	-3.9	-0.7%
O=C1C(Cc2ccc(Br)cc2)SC(=Nc2ccccc2)N1c1ccccc1 (configuration not stated)	u	20.6µM*	u	-0.9	0.0	u
Cc1cc(CNC(=O)Cc2ccccc2)c2ccccc2n1	0.8%	u	i	-13.6	5.1	2.3%
SMILES	MCF10A rereplic	KB-V1 cytotox	KB-3-1 cytotox	D3 ag	DRD3 antagonist	SW480 rereplic
Cc1ccc(Nc2nc(N)nc(CN3CCN(Cc4ccc5c(c4)OCO5)CC3)n2)cc1C	5.4%	u	i	-11.8	-18.0	0.6%
O=C(Nc1ccc(F)cc1)c1cc(S(=O)(=O)Nc2ccc(F)cc2)cs1	43.4%	i	i	-0.1	-8.8	23.2%
CCN(CC)c1ccc2c(O)cc(=O)oc2c1	8.7%	i	i	-2.8	8.5	5.5%
Cc1ccc(-n2c(-c3ccc(Cl)cc3)c[n+]3c2CCC3)cc1	1.2%	i	4.61µM*	-9.6	-23.5	0.5%
CCOc1ccc(NC(=O)CCS(=O)(=O)c2ccc(Br)s2)cc1	x	i	i	-0.1	x	x
COc1ccc2c(c1)[nH]c1c(N3CCN(Cc4ccc5c(c4)OCO5)CC3)ncnc12	u	2.59µM*	u	13.1	41.6	10.5%
CSCCCNC(=O)c1ccc(OC2CCN(CCc3ccccc3)CC2)cc1	0.8%	i	i	-19.5	-85.2*	u
COc1ccc(/C=C\c2onc(C)c2S(=O)(=O)N2CCC(C(=O)Nc3ccc(F)cc3F)CC2)cc1	x	x	x	10.1	x	x
Cn1cnnc1SCC(=O)NCCC1=CCCCC1	-3.1%	i	i	-0.6	-10.0	-2.4%
Cc1ccccc1-n1c(C)nnc1SC(C)C(=O)NCc1ccco1 (configuration not stated)	x	i	u	x	x	x
O=S(=O)(NCc1ccc(Cl)cc1)c1cnc[nH]1	3.6%	i	i	-2.1	-12.1	-4.3%
O=S(=O)(Nc1cccc(-c2nc3cccnc3s2)c1)c1ccc2c(c1)CCCC2	u	i	i	-0.2	-6.7	-2.6%
CCOc1c(Br)cc(CNC2CCCCCCC2)cc1OC	10.3µM*	u	u	-19.1	u	u
N#Cc1c(Nc2ccccc2)[n+]([O-])c2ccc(Cl)cc2[n+]1[O-]	16.2%	i	u	-23.3	-54.6*	2.91µM*
Cc1cc(C)cc(NC(=O)C(Cc2ccccc2)NS(=O)(=O)c2ccc3c(c2)CCC(=O)N3)c1 (configuration not stated)	x	i	i	-8.2	x	x
O=C(Nc1nc(-c2ccc(Cl)cc2Cl)cs1)c1ccc(OCC2CCCO2)cc1 (configuration not stated)	16.3%	9.2µM*	i	0.4	8.5	-9.5%
O=C(c1ccco1)N1CCN(c2c([N+](=O)[O-])nn(-c3cccc(Cl)c3)[n+]2[O-])CC1	2.5%	i	i	8.1	24.5	-4.4%
CCC(Sc1nnc(C)n2c1cc1occc12)C(=O)Nc1ccccc1F (configuration not stated)	x	u	i	7.6	x	x
Fc1ccc2c(c1)-c1c(cnc3cc(-c4ccc(Cl)cc4)nn13)CO2	x	i	i	-2.9	x	x
CC1(C)Cc2c(C#N)c(N3CCN(C(=O)c4ccco4)CC3)nc(-c3ccco3)c2CS1	u	5.8µM*	i	-1.3	26.1	u
O=C(NCC(=O)N(CC1CCCO1)C1(C(=O)NC2CCCCC2)CCCCC1)c1ccccc1 (configuration not stated)	1.4%	3.26µM*	i	0.5	7.0	1.7%
CCCC(=O)N(c1ccc2oc(-c3ccccc3)c(C(=O)OCC)c2c1)S(=O)(=O)c1ccc(C)cc1	x	x	x	-19.6	x	x
Cc1ccnc2ccc(N)cc12	x	i	i	x	x	x
Cc1[nH]c(C)c(S(=O)(=O)Nc2ccccc2Cl)c1C(=O)N1CCCC1	-2.0%	u	i	2.4	-5.8	0.4%
COC(=O)c1c(NC(=O)/C=C/C(=O)O)sc(Cc2ccccc2)c1C	14.6µM*	u	u	-2.5	-26.5	u

From PubChem
